Screening data as filed in PubChem BioAssay.
Only some compounds are listed: those with a hit (about 8% of all), similar ones and a draw of the others.
KB-V1 cytotox – kills drug-selected multidrug resistant KB-V1 cells; KB-V1 MDR cells viability, CellTiter-Glo, 72 h; Potency, µM (highest dose often 46.1 µM), most hits filed as cytotoxic; 400,000 tested, 3.4% active; further: nearly all actives have a fitted effect of over 60% in size
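In this primary screen, KB-V1 cells overexpressing P-gp are incubated with library compounds (lowest to highest concentration) for 72 h at 37 degrees C before a luminescent ATP viability read.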
KB-3-1 tox – KB-3-1 parental cell cytotoxicity; KB-3-1 viability, CellTiter-Glo ATP luminescence, 72 h; Potency, µM (titrated, usually from 46.1 µM), hits mostly cytotoxic; 400,000 tested, 1.4% active; further: nearly all actives have a fitted effect of over 60% in size
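Screening of KB-3-1 cells (DMEM, 10% FBS, phenol-red free) ran from lowest to highest compound concentration; after 72 h at 37 °C viability was read luminescently and curves fitted.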
MCF10A rerep – induces DNA re-replication in MCF 10a normal breast cells; Potency, µM (top dose mostly 46.1 µM), actives largely listed as activators; MCF 10A DNA re-replication, Hoechst nuclear intensity, 48 h; 350,000 tested, 2.9% active; further: nearly all actives have a fitted effect of over 50% in size
HT1080NT lethal – kills 2HG-producing HT-1080-NT fibrosarcoma cells. HT-1080-NT fibrosarcoma viability, CellTiter-Glo ATP luminescence, 48 h. Potency, µM (doses to about 46.1 µM), hits mostly cytotoxic. 360,000 tested, 1.6% active;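 further: NT is the 2HG producing partner of a matched IDH1 knockdown line; nearly all actives have a fitted effect of over 55% in size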
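Toxicity toward the 2HG-producing NT line was scored as %Activity, normalised to DMSO and no-cell wells, from CellTiter-Glo luminescence after 48 hours' treatment.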
SW480 rereplic – inducers of DNA re-replication in SW480 colon cancer cells; AID 624297; Potency, µM (series often up to 46.1 µM), most hits filed as activators; SW480 DNA re-replication, Hoechst DNA content imaging, 48 h; 340,000 tested, 1.8% active; further: nearly all actives have a fitted effect of over 55% in size
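Per well, 250 cells were exposed to pinned compound for 48 hr. Nuclear DNA was visualised with Hoechst (40 min, 37 C) and total object intensity recorded by fluorescence scanning.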
HT1080 IDH1KD tx – kills HT-1080 cells with IDH1 knockdown. HT-1080 IDH1 knockdown viability, ATP luminescence, 48 h. Potency, µM (doses to about 46.1 µM), usual class: cytotoxic. 360,000 tested, 2% active. AID 686971
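Knockdown cells (IDH1KD HT-1080) received compounds 2 h after plating at 750 cells/well and were kept 48 h at 37 °C in 5% FBS RPMI. A CellTiter-Glo luminescence read gave % activity for curve fitting.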
A number is an active result; [ ] = remark or other dose. The call rests on the fitted dose curve; in most records, active means well fitted curve in the direction sought with a large enough effect; inconclusive means small, poorly fitted or top-dose-only effect, or another doubt; inactive means no such curve, though single readings can be large; an effect the other way counts as inactive or inconclusive.

How did Nc1nonc1-n1nnc(C(=O)N/N=C/c2ccc(Cl)cc2Cl)c1CN1CCCC1 do in these assays?
KB-V1 cytotox: inactive; KB-3-1 tox: inactive; MCF10A rerep: inactive; HT1080NT lethal: inactive; SW480 rereplic: 3.7µM; HT1080 IDH1KD tx: inactive

What do the screens show for `CC1CC(C)CN(C(=O)Cn2c(SCC(=O)N3CCc4ccccc4C3)nc3ccccc32)C1` (stereo not given)?
KB-V1 cytotox: inactive; KB-3-1 tox: inactive; MCF10A rerep: inactive; HT1080NT lethal: inactive; SW480 rereplic: inactive; HT1080 IDH1KD tx: inactive

How did Cc1cc(C)c(C)c(S(=O)(=O)N2CCN(c3ncnc4ccccc34)CC2)c1C do in these assays?
KB-V1 cytotox: inconclusive; KB-3-1 tox: 18µM; MCF10A rerep: 18µM; HT1080NT lethal: inconclusive; SW480 rereplic: inactive; HT1080 IDH1KD tx: 23µM

What do the screens show for `CCOC(=O)/C(=C\c1cccnc1)C(=O)c1cc(C(C)=O)c(Nc2ccccc2)s1`?
KB-V1 cytotox: 6.5µM; KB-3-1 tox: 3.3µM; MCF10A rerep: 2.9µM; HT1080NT lethal: 5.8µM; SW480 rereplic: 3.7µM; HT1080 IDH1KD tx: 4.1µM

How did CN(C)c1ccc(CNC(=O)C2Cc3c(-c4cccc(C(N)=O)c4)ccnc3O2)cc1 (stereo not given) do in these assays?
KB-V1 cytotox: inactive; KB-3-1 tox: inactive; HT1080NT lethal: inconclusive; HT1080 IDH1KD tx: inconclusive

What do the screens show for `COCCN1C(=O)N(c2ccc(OC)cc2)C(=O)C1CC(=O)Nc1cccc(F)c1` (stereo not given)?
KB-V1 cytotox: inactive; KB-3-1 tox: inactive; MCF10A rerep: 0.92µM; HT1080NT lethal: inactive; SW480 rereplic: inactive; HT1080 IDH1KD tx: inactive

What do the screens show for `COc1ccccc1C(=O)NCCCCNC(=O)c1ccccc1OC`?
KB-V1 cytotox: inactive; KB-3-1 tox: inactive; MCF10A rerep: inactive; HT1080NT lethal: inactive; SW480 rereplic: inactive; HT1080 IDH1KD tx: inactive

Results for CC(C)(C)c1ccc(NC(=O)N2CCN(c3ccc([N+](=O)[O-])cn3)CC2)cc1 ?
KB-V1 cytotox: inconclusive; KB-3-1 tox: inconclusive; MCF10A rerep: inconclusive; HT1080NT lethal: inconclusive; SW480 rereplic: inactive; HT1080 IDH1KD tx: 23.1µM

Results for Cc1ccc2c(c1)-c1c(ssc1=S)C(C)(C)N2C(=O)CSC1=NCCS1 ?
KB-V1 cytotox: 7.3µM; KB-3-1 tox: inactive; MCF10A rerep: inactive; HT1080NT lethal: inactive; SW480 rereplic: inactive; HT1080 IDH1KD tx: inactive

What do the screens show for `CC(=O)Cc1nsc(NC(=O)c2ccc(Br)o2)n1`?
KB-V1 cytotox: inactive; KB-3-1 tox: inactive; MCF10A rerep: inconclusive; HT1080NT lethal: inactive; SW480 rereplic: inactive; HT1080 IDH1KD tx: inactive[9.24 µM]

How did CCN(CC)CCCNC(=O)c1sc2ncn(CC(=O)Nc3ccc(C)c(Cl)c3)c(=O)c2c1C do in these assays?
KB-V1 cytotox: inactive; KB-3-1 tox: inactive; MCF10A rerep: inactive; HT1080NT lethal: inactive; SW480 rereplic: 18µM; HT1080 IDH1KD tx: inactive

What do the screens show for `O=C(CC(C(=O)c1ccccc1)c1ccccc1)c1ccccc1` (stereo not given)?
KB-V1 cytotox: inconclusive; KB-3-1 tox: inactive; MCF10A rerep: inactive; HT1080NT lethal: inactive; SW480 rereplic: inactive; HT1080 IDH1KD tx: inactive

Results for CCOc1ccc(C(=O)N(Cc2nc(-c3cccc(C)c3)no2)C(C)C)cc1 ?
KB-V1 cytotox: inconclusive; KB-3-1 tox: inactive

What do the screens show for `CC1=C(C(=O)Nc2c(C)cc(C)cc2C)C2(CCN(C(C)C)CC2)OC1=O`?
KB-V1 cytotox: inactive; KB-3-1 tox: inactive

How did CNCc1c(OCc2ccccc2F)ccc2ccccc12 do in these assays?
KB-V1 cytotox: 12µM; KB-3-1 tox: inactive; MCF10A rerep: inconclusive; HT1080NT lethal: 18µM; SW480 rereplic: inconclusive; HT1080 IDH1KD tx: inconclusive

What do the screens show for `Cc1ccc(C)n1-c1cccc(S(=O)(=O)N2CCOCC2)c1`?
KB-V1 cytotox: inactive; KB-3-1 tox: inactive; MCF10A rerep: 18µM; HT1080NT lethal: inactive; SW480 rereplic: inconclusive; HT1080 IDH1KD tx: inactive

What do the screens show for `CCN(CC)c1ccc(/C=N/NC(=S)NCc2ccccc2)c(O)c1`?
KB-V1 cytotox: inactive; KB-3-1 tox: 7.3µM; MCF10A rerep: 16µM; HT1080NT lethal: inactive; SW480 rereplic: 16µM; HT1080 IDH1KD tx: inconclusive

Results for COc1ccc(C(=O)NC(C(=O)NCCc2ccc3c(c2)OCCO3)C(C)C)cc1 (stereo not given) ?
KB-V1 cytotox: inactive; KB-3-1 tox: inactive; MCF10A rerep: inactive; HT1080NT lethal: inactive; SW480 rereplic: inactive; HT1080 IDH1KD tx: inactive

How did O=C(Cn1cnc2c(nnn2Cc2ccc(F)cc2)c1=O)N1CCCc2ccccc21 do in these assays?
KB-V1 cytotox: 16µM; KB-3-1 tox: inactive; MCF10A rerep: inactive; HT1080NT lethal: inactive; SW480 rereplic: inactive; HT1080 IDH1KD tx: inactive

Results for COc1cc(C(=O)O)c2ccccc2n1 ?
KB-V1 cytotox: inactive; KB-3-1 tox: inactive; MCF10A rerep: inactive; HT1080NT lethal: inactive; SW480 rereplic: inactive; HT1080 IDH1KD tx: inactive

Results for O=C(Nc1ccc(Cc2ccncc2)cc1)C1CCC(N2C(=O)C3C4C=CC(C4)C3C2=O)CC1 (stereo not given) ?
KB-V1 cytotox: inconclusive; KB-3-1 tox: inactive; MCF10A rerep: inactive; HT1080NT lethal: inconclusive; SW480 rereplic: inactive; HT1080 IDH1KD tx: inactive

What do the screens show for `CNC(=O)CSc1nnc(-c2ccccn2)n1Cc1ccco1`?
KB-V1 cytotox: inactive; KB-3-1 tox: inactive; MCF10A rerep: inactive; HT1080NT lethal: inactive; SW480 rereplic: inactive; HT1080 IDH1KD tx: inactive

How did O=C(NCCCCNC(=O)C1CCCC1)C1CCCC1 do in these assays?
KB-V1 cytotox: inactive; KB-3-1 tox: inactive; MCF10A rerep: inactive; HT1080NT lethal: inactive; SW480 rereplic: inactive; HT1080 IDH1KD tx: inactive

What do the screens show for `COc1ccc(NC(=O)c2nnn(Cc3ccccc3C)c2N)c(OC)c1`?
KB-V1 cytotox: inactive; KB-3-1 tox: inconclusive

How did COc1ccccc1N1C(=O)N(C(C)=O)C2C1Nc1ccccc1N2C (stereo not given) do in these assays?
KB-V1 cytotox: inactive; KB-3-1 tox: inactive; MCF10A rerep: inactive; HT1080NT lethal: 15.8µM; SW480 rereplic: inactive; HT1080 IDH1KD tx: inactive[9.24 µM]

What do the screens show for `COc1ccccc1C1CC(c2c(-c3ccccc3)c3cc(Cl)ccc3[nH]c2=O)=NN1S(C)(=O)=O` (stereo not given)?
KB-V1 cytotox: inconclusive; KB-3-1 tox: inconclusive; MCF10A rerep: inconclusive; HT1080NT lethal: 26µM; SW480 rereplic: inconclusive; HT1080 IDH1KD tx: inconclusive

Results for N#CC(c1nc2ccccc2nc1N1CCCC1)S(=O)(=O)c1ccccc1 (stereo not given) ?
KB-V1 cytotox: 21µM; KB-3-1 tox: inconclusive; MCF10A rerep: inactive; HT1080NT lethal: inactive; SW480 rereplic: inactive; HT1080 IDH1KD tx: inactive

What do the screens show for `COc1cc2ncnc(NCc3ccccc3)c2cc1OC`?
KB-V1 cytotox: inconclusive; KB-3-1 tox: inactive; MCF10A rerep: 6.5µM; HT1080NT lethal: inactive; SW480 rereplic: inactive; HT1080 IDH1KD tx: inactive

What do the screens show for `Nc1cc[n+](CC(=O)Nc2ccccc2)cc1`?
KB-V1 cytotox: inactive; KB-3-1 tox: inactive; MCF10A rerep: inactive; HT1080NT lethal: inactive; SW480 rereplic: inactive; HT1080 IDH1KD tx: inactive

What do the screens show for `O=C(NC(c1ccc(F)cc1)c1cnccn1)C1CCN(CCOc2ccc(Cl)cc2Cl)CC1` (stereo not given)?
KB-V1 cytotox: inactive; KB-3-1 tox: inactive; HT1080NT lethal: inconclusive; HT1080 IDH1KD tx: inconclusive

How did Cc1ccc(NC(=O)C(=O)NN)cc1 do in these assays?
KB-V1 cytotox: inactive; KB-3-1 tox: inactive; MCF10A rerep: inactive; HT1080NT lethal: inactive; SW480 rereplic: inactive; HT1080 IDH1KD tx: inactive
